Source: ChEMBL document CHEMBL3433997, “St. Jude Leishmania screening dataset” (2016)

How the values were obtained:
Type in all cases: functional
[1] = biological target: Solute carrier family 2, facilitated glucose transporter member 1 (Homo sapiens) (UniProt P11166); test: ST_JUDE_LEISH: Cytotoxicity at 2uM final concentration against transgenic Leishmania Mexicana promastigotes LmGLUT1 that are glucose transport deficient and complemented with the human glucose transporter GLUT1. Activity is measured by DNA content using SYBR green in vitro
Sequence of Solute carrier family 2, facilitated glucose transporter member 1 (Homo sapiens) (P11166 whole entry): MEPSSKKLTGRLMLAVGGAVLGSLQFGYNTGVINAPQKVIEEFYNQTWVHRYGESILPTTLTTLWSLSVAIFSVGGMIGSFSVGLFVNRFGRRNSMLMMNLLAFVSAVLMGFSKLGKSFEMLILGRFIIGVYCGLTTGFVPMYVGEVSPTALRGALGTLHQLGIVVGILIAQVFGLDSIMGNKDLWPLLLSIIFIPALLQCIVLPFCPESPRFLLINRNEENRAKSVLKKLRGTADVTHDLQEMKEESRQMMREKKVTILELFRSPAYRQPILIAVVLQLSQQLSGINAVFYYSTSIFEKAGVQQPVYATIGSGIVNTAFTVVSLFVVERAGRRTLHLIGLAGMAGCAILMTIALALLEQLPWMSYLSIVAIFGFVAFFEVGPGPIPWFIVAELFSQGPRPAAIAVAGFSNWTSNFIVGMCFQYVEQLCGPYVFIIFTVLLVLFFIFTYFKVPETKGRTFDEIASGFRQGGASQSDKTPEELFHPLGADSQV

[2] = biological target: Hexose transporter 1 (Plasmodium falciparum) (UniProt O97467); test: ST_JUDE_LEISH: Cytotoxicity at 2uM final concentration against transgenic Leishmania Mexicana promastigotes LmPfHT that are glucose transport deficient and complemented with the Plasmodium falciparum hexose transporter. Activity is measured by DNA content using SYBR green in vitro
[3] = biological target: Glucose transporter (Leishmania mexicana) (UniProt O61059); test: ST_JUDE_LEISH: Cytotoxicity at 2uM final concentration against transgenic Leishmania Mexicana promastigotes LmGT2 that are glucose transport deficient and complemented with the L. Mexicana glucose transporter 2. Activity is measured by DNA content using SYBR green in vitro

COc1cc2c(c(Cl)c1OC)CCN(Cc1ccccc1)CC2c1ccc(NC(=O)C(F)(F)F)cc1 (stereo unspecified) gave an inhibition [1] of 3.91%, an inhibition [2] of 2.68% and an inhibition [3] of 2.44%.

For Cc1cccc(-c2ccc3c(c2)CC(NCc2cccc(-n4ccnc4)c2)C3)c1 (stereo unspecified), the inhibition [1] was 31.8%, the inhibition [2] was 41.4% and the inhibition [3] was 26.6%.

NC(=O)C1CCN(Cc2ccc(-c3ccc(-c4nc5cc(C(F)(F)F)ccc5[nH]4)cc3)cc2)CC1 was tested, and the inhibition [1] was 4.65%, the inhibition [2] was 2.32% and the inhibition [3] was 3.93%.

Cc1cc2cc(NC(=O)Nc3ccnc4ccccc34)ccc2n1C showed an inhibition [1] of 0.22%, an inhibition [2] of 0.43% and an inhibition [3] of 0.82%.

O=C(c1ccc(Cl)cc1)C1CCCN(C2CCN(CCc3ccccc3)CC2)C1 (stereo unspecified) gave an inhibition [1] of 12.5%, an inhibition [2] of 17.3% and an inhibition [3] of 13.8%.

In the case of Cc1n[nH]c2ccc(-c3ccc4nccc(N5CCC(N)CC5)c4c3)cc12, the inhibition [1] is reported as -2.13%, the inhibition [2] is reported as -0.1% and the inhibition [3] is reported as -3.17%.

With COc1ccc(C2CCN(CCCCNC(=O)c3ccc(NC(=O)c4ccc(Cl)cc4)cc3)C2)c(OC)c1 (stereo unspecified) the inhibition [1] was -0.08%, the inhibition [2] was 0.01% and the inhibition [3] was 0.7%.

With OCCn1c(CNCCCNc2nc3ccccc3[nH]2)cc2c(Cl)cc(Cl)cc21 the inhibition [1] was 82%, the inhibition [2] was 88.2% and the inhibition [3] was 80.5%.

For CCCCCCNC(=O)C1Cc2c([nH]c3ccccc23)C2(CCN(CCc3ccccc3)CC2)N1 (stereo unspecified), the inhibition [1] was 2.97%, the inhibition [2] was 0.47% and the inhibition [3] was 0.55%.

CC(C)C[C@H](NC(=O)[C@H](Cc1ccccc1)NC(=O)CCN1C(=O)COc2ccc(C(=O)O)cc21)C(=O)NC(CC1CCCCC1)C(O)CC(=O)NCCCn1ccnc1 (stereo partly specified) showed an inhibition [1] of 9.79%, an inhibition [2] of 6.73% and an inhibition [3] of 9.78%.

CCOC(=O)[C@H](Cc1cccc2ccccc12)NC(=O)[C@H](CCC(=O)OC(C)(C)C)NC(=O)c1ccc(N(C)Cc2cnc3nc(N)nc(N)c3n2)cc1 gave an inhibition [1] of 3.47%, an inhibition [2] of 4.12% and an inhibition [3] of 3.56%.

Work on Cc1cnc2ccc(NS(=O)(=O)c3ccc4c(Cl)cccc4c3)cc2c1N1CCNCC1 yielded an inhibition [1] of 1.16%, an inhibition [2] of 1.37% and an inhibition [3] of 1.37%.

N#Cc1cncc(-c2nc3c(N4CCC(Cc5ccccc5)CC4)cccc3n2CCNCc2ccccc2)c1 showed an inhibition [1] of 5.27%, an inhibition [2] of 4.45% and an inhibition [3] of 6.16%.

Compound Nc1ncc(-c2ccc3nccc(-c4ccncc4)c3c2)cc1S(=O)(=O)N1CCOCC1 has an inhibition [1] of 5.11%, an inhibition [2] of 3.05% and an inhibition [3] of 1.27%.

Compound CS(=O)(=O)NCCCNCc1cccc(-c2csc(-c3nc4ccccc4[nH]3)c2)c1 has an inhibition [1] of -0.84%, an inhibition [2] of -0.51% and an inhibition [3] of -0.84%.

Compound O=C(CCCC(=O)Nc1ccc(C2=NCCN2)cc1)Nc1ccc(C2=NCCN2)cc1 has an inhibition [1] of 0.86%, an inhibition [2] of 0.54% and an inhibition [3] of -0.14%.

CN1CCCN(Cc2cccc(-c3ccc(CNC(=O)c4cccc(Cl)c4)c(F)c3)c2)CC1 gave an inhibition [1] of 69.9%, an inhibition [2] of 63.1% and an inhibition [3] of 30.9%.

With N=C1C=C(N)C(=O)c2ccccc21 the inhibition [1] was 89%, the inhibition [2] was 100% and the inhibition [3] was 94.2%.

CCN(CC)CCCNc1c2ccccc2nc2ccccc12 gave an inhibition [1] of 23.4%, an inhibition [2] of 22.3% and an inhibition [3] of 16.5%.

O=C(Nc1ccc(Cl)cc1)Nc1cccc(-c2cc(CNCCc3ccccc3)oc2-c2ccncc2)c1 was tested, and the inhibition [1] was 5.78%, the inhibition [2] was 2.56% and the inhibition [3] was 3.77%.

With CCNc1cc(C(=O)N[C@@H](Cc2ccccc2)[C@H](O)CNC(C)(C)CCCC(C)C)cc(N2CCCCS2(=O)=O)c1 the inhibition [1] was -0.28%, the inhibition [2] was 0.88% and the inhibition [3] was -0.83%.

CCc1ccc(CN2CCC(NC(=O)c3ccc(-c4ccc(N(C)C)cc4)s3)CC2)cc1 was tested, and the inhibition [1] was 2.04%, the inhibition [2] was 1.82% and the inhibition [3] was 6.05%.

With CCOC(=O)C1=C(C)N=c2sc(=Cc3ccccc3O)c(=O)n2C1c1ccc(OC)c2ccccc12 (stereo unspecified) the inhibition [1] was -1.25%, the inhibition [2] was -0.06% and the inhibition [3] was -1.57%.

Compound CC(C)(CNCc1ccc(F)c(F)c1)c1nc(-c2ccc(Cl)c(O)c2)c(-c2ccncc2)[nH]1 has an inhibition [1] of 2.43%, an inhibition [2] of 0.25% and an inhibition [3] of 0.94%.

Compound CN(C)CC(=O)NCC(NCCCNc1cc(=O)c2ccccc2[nH]1)c1cc(Br)cc(Br)c1 (stereo unspecified) has an inhibition [1] of 5.5%, an inhibition [2] of 5.13% and an inhibition [3] of 5.64%.

O=C(N[C@@H](CC1CCCCC1)C(=O)NCCN1CCCCC1)c1ccc(O)c(-c2cccc(C(F)(F)F)c2)c1 gave an inhibition [1] of 2.41%, an inhibition [2] of 3.95% and an inhibition [3] of -0.49%.

OCCN1CCN(c2nc(Nc3cccc(F)c3)c3cnn(-c4ccccc4)c3n2)CC1 gave an inhibition [1] of 3.91%, an inhibition [2] of 0.94% and an inhibition [3] of -2.4%.

Compound CC(C)CC1c2[nH]c3ccccc3c(=O)c2CN1C(=O)OC(C)(C)C (stereo unspecified) has an inhibition [1] of 2.72%, an inhibition [2] of 2.68% and an inhibition [3] of 1.8%.

With CCC(=O)Oc1ccc(NC(=O)c2cccc(OC)c2)cc1 the inhibition [1] was 1.64%, the inhibition [2] was 1.17% and the inhibition [3] was 1.69%.

For CCc1cccc(C)c1-n1nc(-c2cc(C(C)(C)C)oc2C)cc1N, the inhibition [1] was 2.34%, the inhibition [2] was 1.75% and the inhibition [3] was 0.33%.

With Cc1cc2nc(-c3ccc(OCC(=O)NCc4ccc(C(C)(C)C)cc4)cc3)[nH]c2cc1C the inhibition [1] was 6.86%, the inhibition [2] was 7.11% and the inhibition [3] was 6.35%.

Compound O=C(CNC1CCCCC1)Nc1cccc(C(=O)Nc2cccc(C(F)(F)F)c2)c1 has an inhibition [1] of -1.07%, an inhibition [2] of -0.66% and an inhibition [3] of -1.14%.
